Consider 72 compounds from ChEMBL document CHEMBL4513216, “Probing the Open Global Health Chemical Diversity Library for Multistage-Active Starting Points for Next-Generation Antimalarials” (ACS Infect Dis, 2020).

The structures appear in SMILES notation. Hit rate of the full screen: of about 68,000 compounds, about 2,700 (4%) showed an effect of 50% or more. The sample as a whole holds a higher share of strong results than the screen did.

The assay has as its system Plasmodium berghei. The assay is described as follows: Screen against P. berghei liver stage (PbLuc), transformed with Luciferase, at 2uM. It is filed as functional, HepG2. Particulars: tested at 2 uM.
`COc1cccc(CN2C[C@@H]3COC[C@]3(COCc3ccccn3)C2)c1`: the INHIBITION is listed as 17.35%.

In the case of `CN1CCC(N(Cc2ccncc2)Cc2nc3c(s2)CCCC3)CC1`, the INHIBITION is given as -1.15%.

For the compound `O=C(c1ccccc1F)N1CCOC(c2nc(-c3ncccn3)no2)C1` (configuration not stated), the INHIBITION is -14.56%.

In the case of `O=C1CC(NS(=O)(=O)c2ccc(Br)cc2)CN1` (configuration not stated), the INHIBITION is 27.9%.

For the compound `Cc1cnn(CC2CCCN2Cc2nnc(C(C)C)o2)c1` (configuration not stated), the INHIBITION is reported as -12.82%.

Regarding `CN(C)C(=O)CN(C)C(=O)c1cnc(Cc2ccc(F)cc2)s1`, the INHIBITION is on record as 52.08%.

For the compound `CCc1ccc(CN2CCc3[nH]nc(C(=O)N4CCNC(=O)C4)c3C2)o1`, the INHIBITION is on record as -15.83%.

As for `CCOc1ccc(C(=O)N(Cc2cnn(C)c2)C(C)C)cc1OCC`, the INHIBITION is 23.42%.

Regarding `CCOC(=O)N1CCC(NC(=O)c2cccc(C3CCCNC3)c2)CC1` (configuration not stated), the INHIBITION came out at 35.15%.

Take `O=S(=O)(c1ccccc1F)N1CCC(Oc2cccnn2)CC1`: the INHIBITION is recorded as 51.31%.

With `Cc1nc(CSCCC(=O)Nc2cccc(N3CCNC3=O)c2)cs1`, the INHIBITION came out at 54.82%.

With `Cc1cc(C)n(CC2CCCN2C(=O)c2c(C)noc2C)n1` (configuration not stated), the INHIBITION is recorded as -27.28%.

Take `CCn1ccnc1CN1CCCN(C(=O)c2cc[nH]n2)CC1`: the INHIBITION was 0.74%.

Regarding `Nc1cc2c(nn1)CCN(C(=O)C1CCc3ccccc31)C2` (configuration not stated), the INHIBITION is reported as 16.89%.

As to `CC(C)COC(=O)N1CCCN(C(C)c2nc(C(C)C)no2)CC1` (configuration not stated), the INHIBITION is given as 4.49%.

In the case of `COc1ccc(Cl)cc1C(C(=O)O)N(C)Cc1ccon1` (configuration not stated), the INHIBITION worked out at -35.07%.

Regarding `Cc1cc(C2CCCN2C(=O)CN2CCc3ccccc32)on1` (configuration not stated), the INHIBITION was 18.37%.

With `Cc1cc(-c2cnc(N3CCCC(C)C3)nc2-c2cccnc2C)on1` (configuration not stated), the INHIBITION is on record as -39.75%.

On to `CC1=C(C(=O)NCCc2n[nH]c3c2CCCC3)C(C)NC(=O)N1` (configuration not stated), for which the INHIBITION was -18.23%.

With `O=C(NCCCOc1cccnc1)c1cn(CCc2ccccc2)nn1`, the INHIBITION stood at 41.14%.

For `CCn1ccnc1CNCC(c1ccc(C)s1)N1CCOCC1` (configuration not stated), the INHIBITION was 76.65%.

Consider `c1ccc(OCc2n[nH]c3c2CN(Cc2cccs2)C3)nc1`, for which the INHIBITION was found to be 29.45%.

As to `COCCN(CC(F)F)c1cc(C(F)(F)F)nc2ncnn12`, the INHIBITION was 25.81%.

Consider `CCCc1nnsc1C(=O)N1CCN(CC(C)O)CC1` (configuration not stated), for which the INHIBITION stood at -47.97%.

Consider `Nc1nccnc1C1CN(C(=O)c2ccnnc2)CCO1` (configuration not stated), for which the INHIBITION was 27.39%.

Consider `O=C(c1ccc[nH]1)N1CCN(C(c2ccccc2)C(F)(F)F)CC1` (configuration not stated), for which the INHIBITION was 11.88%.

`CN(Cc1ccco1)Cc1cnc2n1CCN(c1ncccn1)CC2`: the INHIBITION is reported as -6.14%.

Consider `Cc1cccc(CN2CC[C@@H]3[C@@H]2CCN3Cc2cccs2)n1`, for which the INHIBITION is on record as -18.6%.

As for `Cc1noc([C@H]2C[C@H]3OCC[C@H]3N(S(C)(=O)=O)C2)n1`, the INHIBITION came out at 25.58%.

With `CN(C1CCN(c2ccccn2)CC1)S(=O)(=O)c1cccc(F)c1`, the INHIBITION came out at 15.38%.

As for `Cn1cc(C2CCCN2C(=O)CS(=O)(=O)C2CCCC2)cn1` (configuration not stated), the INHIBITION is listed as -0.06%.

For the compound `O=C(Nc1ccccc1C(=O)N1CCCC1)NC1CCOCC1`, the INHIBITION came to 70.83%.

`O=C([C@@H]1C[C@H]2[C@H](CCN2Cc2nccs2)O1)N1CCOCC1`: the INHIBITION is -16.93%.

Turning to `Cc1ccccc1C(=O)NCC(O)c1ccc(F)c(F)c1` (configuration not stated), the INHIBITION amounted to 60.13%.

In the case of `Cc1cc2nc(C(C)C)cc(N(C)CC3CCN(C(C)C)C3)n2n1` (configuration not stated), the INHIBITION was 5.93%.

For the compound `COCC1CN(Cc2ccc(C)o2)Cc2nnn(C)c21` (configuration not stated), the INHIBITION is given as 38.83%.

Take `CCC(C)(C)NC(=O)CN1C=Nc2ccccc2S1(=O)=O`: the INHIBITION was found to be 51.94%.

In the case of `OC(COCc1cccs1)CSc1nnc2ccccn12` (configuration not stated), the INHIBITION amounted to 45.82%.

As for `Cc1nc(CCCNC(=O)C2CC(=O)N(C(C)(C)C)C2)sc1C` (configuration not stated), the INHIBITION is 13.87%.

As to `CC1N(C)C(=O)COC12CCN(C(=O)CCc1ccccc1)CC2` (configuration not stated), the INHIBITION worked out at 65.38%.

Take `CCc1nc(-c2ccc(NC(=O)N3CCCC3)cc2)no1`: the INHIBITION was determined as -75.24%.

`Cc1ccccc1CCC1CCCN(Cc2nnc(-c3ccco3)o2)C1` (configuration not stated): the INHIBITION stood at 55.7%.

In the case of `O=C(C1CCC1)N1CCN(Cc2ccc(F)cc2)[C@H]2CS(=O)(=O)C[C@H]21`, the INHIBITION is reported as 5.17%.

On to `CNC(=O)c1cccnc1NCCOc1ccc(CC#N)cc1`, for which the INHIBITION was 54.29%.

`Cc1nnc([C@]23COC[C@H]2CN(Cc2nccs2)C3)o1`: the INHIBITION stood at 51.36%.

Regarding `CCCC(N)CNS(=O)(=O)Cc1cccc(C#N)c1` (configuration not stated), the INHIBITION is recorded as 22.07%.

On to `O=C(NCc1ccnc(OCC(F)(F)F)c1)NCC1CCOC1` (configuration not stated), for which the INHIBITION came out at -3.72%.

With `COCCN1C[C@@H]2CC[C@H]1CN(Cc1cc(=O)c3cc(C)ccc3[nH]1)C2`, the INHIBITION is given as -23.58%.

For the compound `CCCS(=O)(=O)N1CCN(c2ccc3nnc(CC)n3n2)CC1`, the INHIBITION turned out to be 8.76%.

On to `O=C(NCCn1cc(Cl)cn1)C1CCN(C(=O)C2CC2)CC1`, for which the INHIBITION is given as 23.64%.

As to `CNc1nc2c(c(C(=O)N3CCCC3)n1)CN(Cc1cc(C)no1)CC2`, the INHIBITION is 10.63%.

With `CNc1ncc(CN(C)C(=O)c2cccc(CC3CCNCC3)c2)cn1`, the INHIBITION amounted to 52.98%.

In the case of `Cn1nccc1CCC(=O)N1CCC(c2cnccn2)CC1`, the INHIBITION was -14.13%.

As for `Nc1cc(C(=O)N2CCC(Oc3cccc(C(F)(F)F)c3)CC2)ccn1`, the INHIBITION is reported as 72.05%.

On to `Cc1cc(C(F)(F)F)nc(C2COCCN2S(C)(=O)=O)n1` (configuration not stated), for which the INHIBITION is recorded as 6.64%.

For `COCCN1C[C@@H]2CN(S(=O)(=O)c3cccs3)C[C@@H]2C1=O`, the INHIBITION is -8.59%.

Turning to `CC(C)N1CCOC(Cc2nn3c(Cc4ccccc4)nnc3s2)C1` (configuration not stated), the INHIBITION came to 20.29%.

In the case of `CC(C)NC(=O)CNC(=O)N1CCc2c([nH]c3ccc(Cl)cc23)C1`, the INHIBITION was 43.4%.

For `CCc1cccnc1NCc1cnc(N2CCOCC2)nc1`, the INHIBITION is on record as -20.29%.

Take `Fc1cccc(NCc2ncc[nH]2)c1`: the INHIBITION turned out to be 51.08%.

For `CN(C(=O)CC1=CCCCC1)C1CCCN(CCc2ccccc2)C1` (configuration not stated), the INHIBITION is 73.01%.

For the compound `O=C1Nc2ccccc2CC12CCCN2Cc1ccc(C(F)(F)F)cc1` (configuration not stated), the INHIBITION came out at -27.83%.

As to `O=C(CC1CC1)N1C[C@@H]2CN(c3ccccc3)C(=O)[C@@H]2C1`, the INHIBITION stood at 28.2%.

As to `COc1ccc(C)cc1CC(=O)NS(=O)(=O)c1ccc(C(N)=O)cc1`, the INHIBITION is on record as 43.75%.

As to `COc1ccc(NC(=O)Cn2ccc3c(=O)n(C)ccc32)cc1OC`, the INHIBITION is reported as 52.61%.

With `Cc1ccc(Cl)cc1N1CCC(CNC(=O)Cn2cccn2)C1` (configuration not stated), the INHIBITION was -48.41%.

As to `C[C@@H]1CN(Cc2ccccc2)CCN1C(=O)NCc1nccs1`, the INHIBITION is given as 14.83%.

As for `CCc1ncc(-c2cn(CCSc3ncn[nH]3)nn2)cn1`, the INHIBITION is given as -5.87%.

`Cc1occc1C(=O)N1CCOCC2(CCN(Cc3nccs3)C2)C1` (configuration not stated): the INHIBITION stood at 3.85%.

For `O=C(Cc1csc(-c2ccco2)n1)N1CCN(CCO)CC1`, the INHIBITION is reported as -27.91%.

Turning to `Cc1nc(C)n(Cc2cccc(NC(=O)N(C)CCC(C)O)c2)n1` (configuration not stated), the INHIBITION is listed as -3.2%.

Take `CC(C)Nc1ncnc2c1CCN(C(=O)[C@H]1CCCO1)CC2`: the INHIBITION worked out at 35.89%.
